SARS 3CLpro inh – SARS-CoV 3CLpro protease inhibitors, primary screen, biochemical, quenched FRET; Replicase polyprotein 1ab (Severe acute respiratory syndrome coronavirus), P0C6X7; recombinant SARS-CoV 3CLpro, quenched FRET peptide cleavage; 290,000 tested, 0.14% active; inhibition, % at 6 µM; in the data active means inhibition above about 12%
Vc quorum ag – inducers of Vibrio cholerae quorum light production without autoinducers, primary screen, BH1578 luxS cqsA deficient, single point | V. cholerae BH1578 lux reporter, luminescence, 6 h | activation, % at 18.7 µM | 350,000 tested, 0.16% active | AID 588436, 2011; in the data active means activation mostly above about 9.7%, no sharp cut-off
TcdB GH inh – TcdB glycohydrolase inhibitors, primary screen, biochemical, single point, plate reader | Toxin B (Clostridioides difficile), P18177 | TcdB glycohydrolase enzymatic assay | inhibition, % at 9.99 µM | 350,000 tested, 0.24% active | AID 652162, 2013; in the data active means inhibition above about 10%
VHR inh abs – VHR1 phosphatase inhibitors, primary screen, biochemical, absorbance, uHTS | 290,000 tested, 0.52% active | Dual specificity protein phosphatase 3 (Homo sapiens), P51452 | inhibition, % at 13.3 µM | recombinant VHR phosphatase, pNPP absorbance; in the data active means inhibition above about 50%
Target sequence (P51452 whole entry, looked up): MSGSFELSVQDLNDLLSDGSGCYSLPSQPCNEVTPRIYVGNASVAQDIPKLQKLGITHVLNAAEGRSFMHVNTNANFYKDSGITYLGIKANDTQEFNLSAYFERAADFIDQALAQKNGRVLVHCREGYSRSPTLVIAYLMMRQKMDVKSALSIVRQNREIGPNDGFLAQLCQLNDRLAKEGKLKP
CCHFV vOTU inh – CCHFV vOTU protease inhibitors, primary screen, biochemical, Pep-AMC substrate, fluorescence | Crimean-Congo hemorrhagic fever virus L polyprotein viral ovarian tumor (vOTU) protease … | AID 651958, 2012 | inhibition, % at 11.5 µM | 370,000 tested, 0.55% active; in the data active means inhibition above about 30%; further: 0% = vehicle wells with enzyme and 100% = no enzyme wells
SSB-PriA inh – inhibitors of Klebsiella pneumoniae PriA binding to SSB C-terminal tail, primary screen, biochemical, AlphaScreen; PriA–SSB C-terminal tail interaction (Klebsiella pneumoniae); AlphaScreen SSBct-PriA binding, biotinylated peptide; inhibition, % at 33 µM; 430,000 tested, 0.6% active; AID 1272365, 2023; in the data active means inhibition mostly above about 37%, no sharp cut-off; inactive means mostly below about 20%;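 further: plate controls were negative control peptide for no effect and reference peptide for full effect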
An asterisk follows results filed as active; i = inactive; · = not tested or not shown; ! = repeats disagree. An excerpt weighted towards active compounds, which were near 1.3% of everything screened.

SMILES | SARS 3CLpro inh | Vc quorum ag | TcdB GH inh | VHR inh abs | CCHFV vOTU inh | SSB-PriA inh
COC(=O)Nc1ccc(S(=O)(=O)NCCCCCC(=O)O)cc1 | 1.8 | i | 0.9 | 11.1 | 13.6 | -10.2
COc1ccc(N(CCCN2C(=O)c3cccc4cccc(c34)C2=O)C(=O)c2cccs2)cc1 | 2.3 | i | -0.4 | -4.8 | -12.6 | 0.8
COC(=O)c1cc2c(-c3ccccc3)c(C)c3ccccn3c-2c1C(=O)OC | 0.8 | i | · | 6.3 | 2.4 | 66.2*
COc1cccc(CNC(=O)COC(=O)C2CCN(c3ccc(C(F)(F)F)cn3)CC2)c1 | · | -1.8 | 0.3 | · | 1.5 | -20.7
CCn1cc(C(=O)N2CCC[C@H](Cc3nc(C4CC4)no3)C2)c(=O)c2ccc(C)nc21 | · | · | · | · | · | -12.0
CCOc1cccc(CN2CCC(CCC(=O)NC3CC3)CC2)c1O | -4.5 | i | -3.0 | 51.3* | -15.2 | -9.6
O=c1[nH]nc(-c2cc(-c3ccccc3)nc3ccccc23)o1 | · | i | 15.6* | · | 9.6 | ·
Cc1nc(NC(=O)c2ccc(N3CCCCC3)nn2)sc1C(=O)N(C)C | · | · | · | · | · | 48.0*
c1ccc(C2=NNC(=NCc3ccc4c(c3)OCO4)SC2)cc1 | -4.8 | i | · | 36.0 | -9.9 | 47.1*
CCOC(CNC(=O)c1ccc(N2CCc3ccccc32)c([N+](=O)[O-])c1)OCC | 8.0 | -0.3 | · | 1.2 | -7.2 | 63.0*
Cn1c(=O)oc2cc(S(=O)(=O)NCCc3ccccc3)ccc21 | 0.4 | -0.6 | · | 57.4* | 7.9 | -16.0
CC(C)=CCC/C(C)=C/CC/C(C)=C/CC/C(C)=C/CC1=C(C)C(=O)c2ccccc2C1=O | · | 14.6 | 1.3 | -1.2 | 3.0 | 2.5
O=C(Nc1nc(-c2ccccn2)cs1)c1ccc(Br)s1 | 3.0 | -0.3 | · | -1.7 | 2.2 | 56.4*
CC(=O)N1CCCc2ccc(NC(=O)C(=O)Nc3cc(F)ccc3F)cc21 | · | · | · | · | · | -18.0
O=C(O)c1ccc(N2CCc3ccccc32)c([N+](=O)[O-])c1 | 0.4 | i | 0.6 | 9.5 | 8.2 | -4.8
Cc1ccccc1S(=O)(=O)Cc1ccc(C(=O)NCc2ccccc2)o1 | 0.5 | -4.2 | -3.4 | 56.8* | 5.5 | -2.5
CC(C)Cc1cc(C(=O)NCc2ccco2)no1 | 5.3 | -0.2 | 0.7 | 2.9 | 0.9 | 95.5*
O=C(NC1CCCCC1)C(c1ccccc1)N(Cc1cccnc1)C(=O)c1csnn1 (stereo not drawn) | -4.5 | -0.2 | 1.2 | 5.1 | 6.5 | 0.7
Cc1ccc(Nc2ccc(S(=O)(=O)N3CCOCC3)cc2[N+](=O)[O-])c(C)c1 | 6.9 | -0.4 | · | 4.1 | -4.8 | 50.7*
Fc1ccc(-c2nc3ccc(Br)cn3c2Cc2ccccc2)cc1 | · | -0.4 | 12.5* | · | 1.2 | ·
O=C(N/N=C\c1cc(Cl)ccc1O)c1ccc(S(=O)(=O)N2CCCCC2)cc1 | -0.3 | -0.2 | · | 64.4* | 0.0 | ·
O=C(Nc1nc(-c2ccccn2)cs1)c1ccco1 | 7.1 | -1.5 | -4.5 | 33.3 | 23.7 | 48.6*
CSc1nccc(-c2nn(-c3ccc(C)cc3)ccc2=O)n1 | 0.9 | -0.2 | · | -5.5 | 3.7 | 77.3*
Cn1nc(N2CCC(C(=O)O)CC2)ccc1=O | · | · | · | · | · | -1.0
CC(C(=O)OCC(=O)c1ccccc1)N1C(=O)C2C3CCC(C3)C2C1=O (stereo not drawn) | 2.2 | -0.2 | 4.6 | 54.4* | -9.9 | -9.6
SMILES | SARS 3CLpro inh | Vc quorum ag | TcdB GH inh | VHR inh abs | CCHFV vOTU inh | SSB-PriA inh
CCSc1cccc(C(=O)Nc2nc3c(s2)C(=O)CC(C)(C)C3)c1 | · | · | · | · | · | -12.0
CCS(=O)(=O)c1ccc(CC(=O)N2CCN(c3nc4c(OC)ccc(C)c4s3)CC2)cc1 | · | · | · | · | · | -4.0
Cc1cc(OCc2cc(C(=O)N(C)CCc3cnn(C)c3)no2)cc(C)c1Cl | 4.5 | 0.5 | 1.2 | 1.1 | 12.2 | -20.7
O=[N+]([O-])c1ccccc1C=NN1CCN(Cc2ccccc2Cl)CC1 | · | · | · | · | · | 31.4
Cc1ccccc1-c1nc(CSc2nc3c(c(=O)[nH]2)CCC3)c(C)o1 | -4.3 | -0.3 | -0.5 | -7.3 | 13.1 | 93.8*
Sc1n[nH]c(-c2ccccn2)n1 | · | · | · | · | · | 113.0*
COc1ccccc1NC(=O)NCCn1ccnc1-c1ncccn1 | · | · | · | · | · | 39.0*
Cc1ccc2c(c1)N(Cc1nc(C3CC3)no1)N=C(C(=O)N1CCCCCC1)S2(=O)=O | · | · | · | · | · | -11.0
COc1cc2[nH]c(=S)n(Cc3cccs3)c(=O)c2cc1OC | -1.4 | -1.4 | 25.0* | 14.9 | -6.5 | -9.2
CCn1cc(Br)c(C(=O)Nc2ccccc2C(=O)OC)n1 | 4.8 | -0.2 | 1.2 | 9.6 | 3.3 | -11.4
CC(O)(CNC(=O)CCSc1ccccc1)c1ccco1 (stereo not drawn) | · | · | · | · | · | -10.0
CC(=O)c1cccc(NC(=O)c2onc(C)c2Cl)c1 | 0.4 | -0.2 | 1.9 | 10.7 | 8.2 | 115.4*
CC(C)(C)C(=O)Nc1nnc(-c2ccc(F)cc2)o1 | · | · | · | · | · | -11.0
C/C(=N/NC(=S)NCc1ccco1)c1cccc([N+](=O)[O-])c1 | · | · | · | · | · | 66.0*
CCC(C)[C@H](NC(=O)N1CCn2c1nc1ccccc12)C(=O)NCc1ccccc1 (stereo partly drawn) | 1.8 | -1.8 | -1.1 | 50.2* | 27.9 | -0.6
Cc1cc(C(=O)Nc2nnc(-c3cc(C)nn3C)o2)on1 | · | · | · | · | · | 49.0*
COc1cccc(/C=C2/SC(=S)N(Nc3ccc([N+](=O)[O-])cc3[N+](=O)[O-])C2=O)c1OC | · | · | · | · | · | 0.0
COC1=C(Nc2ccccc2OC)C(=O)c2ccccc2C1=O | 3.0 | -0.1 | 0.1 | 3.8 | 12.8 | 67.8*
Cc1cc2cc(CNC(=S)Nc3ccc(OC(F)(F)F)cc3)ccc2n1C | -1.1 | -0.1 | 0.4 | -7.3 | 6.5 | 62.2*
Cc1ccc2c(c1)CC1(CN2C)C(=O)NC(=O)N(c2ccc(C)c(C)c2)C1=O (stereo not drawn) | 0.4 | i | · | 50.5* | 7.4 | 2.7
Cc1ccnc(Nc2ccc(NCCNC(=O)COc3ccccc3)nn2)c1 | · | · | · | · | · | 19.0
COCCNC(=S)N(CCc1c(C)[nH]c2ccc(C)cc12)Cc1ccco1 | 3.8 | -0.2 | 0.5 | 18.4 | 6.1 | 17.1
COc1cc(NC(=O)Cn2nnc3ccccc32)ncn1 | · | · | · | · | · | -14.0
Cc1oncc1C(=O)NCC[C@H](O)c1ccccc1 | · | · | · | · | · | -8.0
COc1cc(Cl)ccc1OCc1cc(C(=O)N2C[C@H]3CC[C@H]2C3)no1 | 2.1 | i | 2.1 | 53.3* | 13.6 | -8.9
SMILES | SARS 3CLpro inh | Vc quorum ag | TcdB GH inh | VHR inh abs | CCHFV vOTU inh | SSB-PriA inh
O=C(c1cc(-c2cccnc2)on1)N1CC(n2cc(COc3ccccc3)nn2)C1 | · | · | · | · | · | -13.0
C=CCN1C(=O)C(C)(C)COc2cc(NS(=O)(=O)Cc3ccccc3)ccc21 | · | · | · | · | · | -5.0
CS(=O)(=O)c1ccc2nc(NC(=O)C3CCCN(S(C)(=O)=O)C3)sc2c1 (stereo not drawn) | · | · | · | · | · | -7.0
COc1ccccc1NC(=O)CCN1CCN(C)CC1 | -7.8 | -0.2 | 1.1 | -22.7 | 4.9 | -3.9
O=C(Nc1cc(Cl)ccc1Oc1ccccc1)c1ccc2nccnc2c1 | · | · | · | · | · | -2.0
O=C(C[C@@H]1CC[C@H]2[C@@H](COC[C@@H](O)CN2C(=O)c2ccccn2)O1)NC1CCC1 | · | · | 10.4* | · | · | ·
CCOC(=O)CC(=O)CSc1ncnc2sc3c(c12)CCCC3 | · | · | · | · | · | -38.0
CCCC(=O)Nc1sc(C)c(-c2ccc(OC)cc2)c1C#N | 5.8 | -0.2 | · | 18.1 | -6.9 | -9.3
O=C(Nc1ccc(O)cc1)C1CCCN1S(=O)(=O)c1ccc(F)cc1 (stereo not drawn) | 4.0 | -0.2 | 10.2* | 5.6 | 3.4 | 6.1
COC(CNC(=O)NC(c1ccccc1)c1ccccc1)c1ccccc1C (stereo not drawn) | · | · | · | · | · | -3.0
COc1cc(NC(=O)CCc2nnc3ccc(N4CCN(C)CC4)nn23)cc(OC)c1 | -6.0 | -0.4 | 1.2 | 52.1* | -6.8 | -10.2

Compound activity (PubChem BioAssay)
